From the supplement of paper PMC13380429

Columns and labels:
[1] = tested on: Vero E6 infected with SARS-CoV-2; assay: morphology score (similarity to uninfected cells); higher = more like uninfected cells; conditions: 24 h
[2] = tested on: Vero E6 infected with SARS-CoV-2; assay: SARS-CoV-2 infection rate relative to infected DMSO; higher = more infection, active = 60 or less; conditions: 24 h

SMILES	morphology score [1]	SARS-CoV-2 infection rate [2]
CCCOc1ccc(Br)cc1-c1cc(-c2ccc(Cl)cc2)[nH]c1-c1ccncc1 (10 µM)	0.113	100% (inactive)
C1N2CN3CN1CN(C2)C3 [methenamine] (10 µM)	0.11	100% (inactive)
C[C@@H](Oc1ccc2[nH]nc(/C=C/c3cnn(CCO)c3)c2c1)c1c(Cl)cncc1Cl (10 µM)	-0.00865	120% (inactive)
COc1cc(Nc2ncc(F)c(Nc3ccc4c(n3)NC(=O)C(C)(C)O4)n2)cc(OC)c1OC (10 µM)	0.09	124% (inactive)
O=C(NN1C(=O)[C@@H]2[C@@H]3C=C[C@@H]([C@H]4C[C@@H]34)[C@@H]2C1=O)c1ccc(C(F)(F)F)cc1 [tecovirimat] (10 µM)	-0.108	102% (inactive)
CCOC(=O)c1ncc2[nH]c3ccc(OCc4ccccc4)cc3c2c1COC (10 µM)	-0.0675	97.5% (inactive)
[Cl][Ti][Cl].c1cc[cH-]c1.c1cc[cH-]c1 [titanocene-dichloride] (10 µM)	0.163	84% (inactive)
CC(=N)NCc1cccc(CN)c1 (10 µM)	-0.0209	107% (inactive)
COc1cc2nc(N3CCN(C(=O)C4CCCO4)CC3)nc(N)c2cc1OC (configuration not stated) [terazosin] (10 µM)	-0.108	110% (inactive)
O=C(Oc1cc(S(=O)(=O)c2ccccc2)ccc1[N+](=O)[O-])c1ccc(Cl)cc1 (10 µM)	0.245	104% (inactive)
Nc1nc(Nc2ccccc2)nc2c1ncn2[C@@H]1O[C@H](CO)[C@@H](O)[C@H]1O (10 µM)	0.144	102% (inactive)
O=c1sn(-c2cccc3ccccc23)c(=O)n1Cc1ccccc1 [tideglusib] (10 µM)	0.109	108% (inactive)
Cc1cc(C)c(NC(=O)N(Cc2ccc3c(c2)Cc2ccccc2-3)C2CCCCCC2)c(C)c1 (10 µM)	-0.179	106% (inactive)
C=CC[C@]1(O)CC[C@H]2[C@@H]3CCC4=CCCC[C@@H]4[C@H]3CC[C@@]21C [allylestrenol] (10 µM)	0.0416	92.5% (inactive)
CSc1nc(NC2CCCC2)c([N+](=O)[O-])c(NC2CCCC2)n1 (10 µM)	0.349	88% (inactive)
FC(F)(F)c1ccc(CNc2ccc(Cc3c[nH]c4ncc(Cl)cc34)cn2)cn1 [pexidartinib] (10 µM)	0.473	77.5% (inactive)

SMILES	morphology score [1]	SARS-CoV-2 infection rate [2]
O=C(O)CCC(=O)Nc1ccc(S(=O)(=O)Nc2nccs2)cc1 [succinylsulfathiazole] (10 µM)	0.0689	100% (inactive)
NCCNC(=O)c1ccc(Cl)cn1 [lazabemide] (10 µM)	0.0341	106% (inactive)
CCCOC(=O)c1ccc(O)cc1 [propyl 4-hydroxybenzoate] (10 µM)	-0.0462	111% (inactive)
Cl/C(=C\n1cncn1)c1ccc(Cl)cc1Cl [loreclezole] (10 µM)	0.0913	102% (inactive)
Cc1ccc(S(=O)(=O)NC2c3ccccc3Oc3ccccc32)cc1 (10 µM)	0.173	95.5% (inactive)
C=C1C[C@]23C[C@@]1(O)CC[C@H]2[C@@]12C=C[C@H](O)[C@@](C)(C(=O)O1)[C@H]2[C@@H]3C(=O)O (10 µM)	-0.0765	109% (inactive)
O=S(=O)(F)Cc1ccccc1 [phenylmethylsulfonyl-fluoride] (10 µM)	0.191	95% (inactive)
C[C@@H]1CN(c2c(F)c(F)c3c(=O)c(C(=O)O)cn(C4CC4)c3c2F)C[C@H](C)N1 [orbifloxacin] (10 µM)	0.149	96.5% (inactive)
CCCCOc1cc(C(=O)NCCN(CC)CC)c2ccccc2n1 [cinchocaine] (10 µM)	0.435	88% (inactive)
CCOc1ccn(-c2ccc(F)cc2)c(=O)c1C(=O)Nc1ccc(Oc2ccnc(N)c2Cl)c(F)c1 (10 µM)	0.364	107% (inactive)
O=C(/C=C/c1cccnc1)NCCCCC1CCN(C(=O)c2ccccc2)CC1 (0.833333 µM)	-0.0966	94% (inactive)
C[C@H]1NCc2cc(-c3ccc4c(=O)c(C(=O)O)cn(C5CC5)c4c3OC(F)F)ccc21 [garenoxacin] (10 µM)	0.0451	102% (inactive)
CC(C)c1cc(-c2n[nH]c(=O)n2-c2ccc3c(ccn3C)c2)c(O)cc1O [ganetespib] (0.833333 µM)	0.0711	111% (inactive)
CN1CCCN=C1/C=C/c1cccs1 [pyrantel-pamoate] (10 µM)	0.103	93.5% (inactive)
C[C@H]1COC2=C1C(=O)C(=O)c1c2ccc2c1CCCC2(C)C [cryptotanshinone] (10 µM)	0.0318	100% (inactive)
